This is an account of results in PubChem BioAssay (EPA / NIEHS).

The nature of assay [1]: ATG_NRF2_ARE_CIS: Attagene CIS-FACTORIAL HepG2 Assay for human Nuclear Factor Erythroid 2 Related Factor 2 (NFR2) response to Antioxidant Response Elements (ARE) (AID 2282992; active = hit-call score of the fitted dose curve at least 0.9, where 1 is the maximum; inactive = score below 0.9). The conditions noted are these: HepG2 Attagene ARE/NRF2 reporter, transcription factor activity; actives raise or lower the signal. An outline of the steps: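 Cis-factorial assay: transfected HepG2 reporter library, 24 h dosing, mRNA readout via RT-PCR/CE; DMSO-referenced bidirectional analysis.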

Assay [2] can be described thus: ATG_Oct_MLP_CIS: Attagene CIS-FACTORIAL HepG2 Assay for human Octamer-Binding Transcription Factor (Oct) (AID 2282993; active = hit-call score of the fitted dose curve at least 0.9, where 1 is the maximum; inactive = score below 0.9). As to conditions: HepG2 Attagene cis-factorial Oct reporter, mRNA; actives raise or lower the signal. An outline of the steps: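 Cells of the HepG2 line express promoter-controlled reporter sequences whose mRNA levels, after 24 h treatment, are measured by RT-PCR and capillary electrophoresis. Increases and decreases are scored relative to DMSO.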

In assay [3] the target is Cellular tumor antigen p53 (Homo sapiens) (UniProt P04637). As to the kind of experiment: ATG_p53_CIS: Attagene CIS-FACTORIAL HepG2 Assay for human p53 Transcription Factor (AID 2282994; active = hit-call score of the fitted dose curve at least 0.9, where 1 is the maximum; inactive = score below 0.9). The conditions noted are these: HepG2 p53 cis-element reporter, Attagene mRNA; actives raise or lower the signal. In outline: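 Using HepG2 hepatoma cells carrying cis-acting multiplexed reporters, mRNA induction is detected after a 24 h exposure. Gain- and loss-of-signal responses are fitted relative to DMSO-treated cells.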
Cellular tumor antigen p53 (Homo sapiens), sequence (P04637 whole entry, looked up): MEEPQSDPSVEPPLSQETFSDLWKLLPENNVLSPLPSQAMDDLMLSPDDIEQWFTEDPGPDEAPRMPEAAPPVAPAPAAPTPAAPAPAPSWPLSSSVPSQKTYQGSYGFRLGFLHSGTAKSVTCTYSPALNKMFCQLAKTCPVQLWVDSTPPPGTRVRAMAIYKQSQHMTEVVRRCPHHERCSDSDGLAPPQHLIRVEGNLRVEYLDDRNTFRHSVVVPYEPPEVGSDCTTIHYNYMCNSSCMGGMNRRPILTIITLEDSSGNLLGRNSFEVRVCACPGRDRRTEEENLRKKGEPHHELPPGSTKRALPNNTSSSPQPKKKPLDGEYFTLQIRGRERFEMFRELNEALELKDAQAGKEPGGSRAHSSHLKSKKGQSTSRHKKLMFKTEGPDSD

For assay [4], the target named is human Peroxisome Proliferator-activated Receptor alpha (PPARa), PPARA (gene 5465) (UniProt Q07869). As to the kind of experiment: ATG_PPARa_TRANS: Attagene TRANS-FACTORIAL HepG2 Assay for human Peroxisome Proliferator-activated Receptor alpha (PPARa) (AID 2283001). In outline:
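Read-out is fluorescence of reporter cDNA fragments resolved by capillary electrophoresis after RT-PCR. Human HepG2 liver cells carried transfected PPARa-Gal4 chimera and GAL4-UAS reporter units, treated 24 h; activity scored as increase over DMSO.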

For assay [5], the target named is human Peroxisome Proliferator-activated Receptor delta (PPARd), PPARD (gene 5467) (UniProt Q03181). The assay is described as follows: ATG_PPARd_TRANS: Attagene TRANS-FACTORIAL HepG2 Assay for human Peroxisome Proliferator-activated Receptor delta (PPARd) (AID 2283002). An outline of the steps:
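Transient HepG2 transfection (multiple GAL4-UAS RTUs, chimeric receptor-Gal4); 24 h dosing; total RNA → oligo(dT) RT → PCR → 6-FAM primer extension → HpaI cut → CE. Positive direction vs DMSO.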

In assay [6] the target is Peroxisome proliferator-activated receptor gamma (Homo sapiens) (UniProt P37231). As to the kind of experiment: ATG_PPARg_TRANS: Attagene TRANS-FACTORIAL HepG2 Assay for human Peroxisome Proliferator-activated Receptor-gamma (PPARg) (AID 2283007). In outline: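 HepG2 cells transiently transfected with multiplexed GAL4-UAS reporter units and exogenous chimeric NR-Gal4 proteins; reporter mRNA quantified after 24 h compound exposure by RT-PCR, fluorescent labelling, HpaI digestion and capillary electrophoresis; gain-of-signal fitted versus DMSO baseline.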
Peroxisome proliferator-activated receptor gamma (Homo sapiens), sequence (P37231 whole entry, looked up, the tested form may be a part): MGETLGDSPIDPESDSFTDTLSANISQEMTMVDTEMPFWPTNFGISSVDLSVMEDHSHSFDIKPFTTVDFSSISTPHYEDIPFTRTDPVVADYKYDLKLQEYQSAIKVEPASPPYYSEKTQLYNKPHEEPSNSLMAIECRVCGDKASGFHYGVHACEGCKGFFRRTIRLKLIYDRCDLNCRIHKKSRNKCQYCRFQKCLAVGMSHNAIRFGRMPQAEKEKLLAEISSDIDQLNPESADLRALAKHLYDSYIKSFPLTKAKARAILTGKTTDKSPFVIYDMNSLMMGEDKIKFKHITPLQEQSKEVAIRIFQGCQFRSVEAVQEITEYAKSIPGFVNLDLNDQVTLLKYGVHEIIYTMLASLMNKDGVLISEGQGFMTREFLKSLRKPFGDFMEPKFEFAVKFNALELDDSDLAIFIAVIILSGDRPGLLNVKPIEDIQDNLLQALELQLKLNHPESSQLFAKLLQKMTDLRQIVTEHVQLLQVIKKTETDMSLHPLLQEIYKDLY

Assay [7] deals with human Retinoic Acid Receptor gamma (RARg), RARG (gene 5916) (UniProt P13631). As to the kind of experiment: ATG_RARg_TRANS: Attagene TRANS-FACTORIAL HepG2 Assay for human Retinoic Acid Receptor gamma (RARg) (AID 2283009). An outline of the steps: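 Transient transfection of HepG2 with multi-reporter constructs, then 24 h chemical treatment. Total RNA isolated, reverse-transcribed, PCR-amplified, fluorescently labelled and resolved by capillary electrophoresis; activity scored as mRNA induction versus DMSO.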
human Retinoic Acid Receptor gamma (RARg), RARG (gene 5916), sequence (P13631 whole entry, looked up): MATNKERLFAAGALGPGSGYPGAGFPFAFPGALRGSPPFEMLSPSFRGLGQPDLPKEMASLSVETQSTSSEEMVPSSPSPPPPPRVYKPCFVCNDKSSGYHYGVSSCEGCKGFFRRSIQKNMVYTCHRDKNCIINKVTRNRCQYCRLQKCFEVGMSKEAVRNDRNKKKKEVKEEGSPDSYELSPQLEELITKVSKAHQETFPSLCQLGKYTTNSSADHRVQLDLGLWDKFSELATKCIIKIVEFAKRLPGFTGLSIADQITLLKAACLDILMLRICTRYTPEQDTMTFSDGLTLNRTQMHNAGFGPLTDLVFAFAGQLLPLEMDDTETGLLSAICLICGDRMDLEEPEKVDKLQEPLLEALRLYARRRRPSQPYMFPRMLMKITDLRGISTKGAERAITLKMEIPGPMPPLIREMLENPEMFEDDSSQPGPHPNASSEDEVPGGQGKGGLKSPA

Assay [8] addresses human RAR-related Orphan Receptor gamma (RORg), RORC (gene 6097) (UniProt P51449). As to the kind of experiment: ATG_RORg_TRANS: Attagene TRANS-FACTORIAL HepG2 Assay for human RAR-related Orphan Receptor gamma (RORg) (AID 2283011). In outline:
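HepG2 cells transiently transfected with GAL4-UAS reporter units and chimeric RORg-Gal4 construct; after 24 h chemical exposure, reporter mRNA measured by RT-PCR with fluorescent capillary electrophoresis, gain of signal fitted against DMSO.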

In assay [9] the target is human Retinoic Acid Receptor beta (RARb), RARB (gene 5915) (UniProt P10826). As to the kind of experiment: ATG_RARb_TRANS: Attagene TRANS-FACTORIAL HepG2 Assay for human Retinoic Acid Receptor beta (AID 2283004). An outline of the steps:
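HepG2 cells were transiently transfected with GAL4-UAS reporter units that report activity of exogenous chimeric NR-Gal4 proteins, then exposed to compound for 24 h. Reporter mRNA was quantified by RT-PCR with capillary electrophoresis fluorescence, as gain of signal over DMSO.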

For assay [10], the target named is Retinoic acid receptor RXR-alpha (Homo sapiens) (UniProt P19793). As to the kind of experiment: ATG_RXRa_TRANS: Attagene TRANS-FACTORIAL HepG2 Assay for human Retinoid X Receptor alpha (RXRa) (AID 2283012). In outline:
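Transient transfection of human HepG2 with multiple GAL4-UAS reporter constructs; 24 h compound exposure; total RNA isolated, reverse-transcribed, PCR-amplified, 6-FAM labelled, HpaI-cut, resolved by capillary electrophoresis. Positive-direction fit versus DMSO.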

Assay [11] concerns the target Nuclear receptor subfamily 1 group I member 2 (Homo sapiens) (UniProt O75469). As to the kind of experiment: ATG_PXR_TRANS: Attagene TRANS-FACTORIAL HepG2 Assay for human Pregnane X Receptor (PXR) (AID 2283008). An outline of the steps: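 Fluorescence intensity of FAM-labelled, HpaI-digested reporter amplicons, separated by capillary electrophoresis, quantifies induction. HepG2 cells with PXR-Gal4 trans-reporter system were exposed 24 h; DMSO defines baseline.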

The nature of assay [12]: ATG_NF_kB_CIS: Attagene CIS-FACTORIAL HepG2 Assay for human Nuclear Factor Kappa B (NF-kB) (AID 2282991; active = hit-call score of the fitted dose curve at least 0.9, where 1 is the maximum; inactive = score below 0.9). As to conditions: HepG2 Attagene cis-factorial NF-kB reporter mRNA; actives raise or lower the signal. An outline of the steps:
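HepG2 cells transiently transfected with multiplexed cis-element reporter units measuring endogenous transcription factor activity; reporter mRNA read 24 h after dosing by RT-PCR, fluorescent labelling, HpaI digestion and capillary electrophoresis. Bidirectional fit against DMSO baseline.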

Assay [13] has as its target Retinoic acid receptor alpha (Homo sapiens) (UniProt P10276). The assay is described as follows: ATG_RARa_TRANS: Attagene TRANS-FACTORIAL HepG2 Assay for human Retinoic Acid Receptor alpha (RARa) (AID 2283005). In outline:
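Reporter transcripts, measured by RT-PCR with fluorescent labeling and capillary electrophoresis after 24 h dosing, reflect activity of an exogenous human RARa–GAL4 fusion in transiently transfected HepG2. Fitted for increase relative to DMSO.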

Assay [14] has as its target human RAR-related Orphan Receptor beta (RORb), RORB (gene 6096) (UniProt Q92753). The assay is described as follows: ATG_RORb_TRANS: Attagene TRANS-FACTORIAL HepG2 Assay for human RAR-related Orphan Receptor beta (RORb) (AID 2283010). In outline:
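Readout is reporter-gene mRNA induction, detected as fluorescence after RT-PCR and capillary electrophoresis, fitted for gain of signal against DMSO controls. Transiently transfected HepG2 liver cells carrying GAL4-UAS reporter constructs were treated for 24 hours.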

Molecules are shown by their SMILES. Several values for one entry are separate records, joined by “and”; a condition that tells them apart may be missing. Equal entries are not always repeated. Results filed as inconclusive are left out. Activity calls are given as the source filed them. The calls were made as follows, unless noted: active = hit-call score of the fitted dose curve at least 0.9, where 1 is the maximum; inconclusive = response in the unintended direction; inactive = score below 0.9.

Nuclear receptor subfamily 1 group I member 2 (Homo sapiens), sequence (O75469 whole entry, looked up, the tested form may be a part): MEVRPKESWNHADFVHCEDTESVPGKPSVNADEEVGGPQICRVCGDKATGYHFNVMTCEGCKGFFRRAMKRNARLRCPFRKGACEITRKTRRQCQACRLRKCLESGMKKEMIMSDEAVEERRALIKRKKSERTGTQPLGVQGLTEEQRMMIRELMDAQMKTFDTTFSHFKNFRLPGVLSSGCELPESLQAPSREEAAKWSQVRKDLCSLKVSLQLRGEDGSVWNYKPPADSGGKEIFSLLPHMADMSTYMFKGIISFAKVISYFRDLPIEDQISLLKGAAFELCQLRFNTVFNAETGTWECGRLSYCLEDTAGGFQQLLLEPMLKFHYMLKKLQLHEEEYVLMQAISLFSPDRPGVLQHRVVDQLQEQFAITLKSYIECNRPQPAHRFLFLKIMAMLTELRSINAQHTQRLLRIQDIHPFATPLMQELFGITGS
human Peroxisome Proliferator-activated Receptor alpha (PPARa), PPARA (gene 5465), sequence (Q07869 whole entry, looked up, the tested form may be a part): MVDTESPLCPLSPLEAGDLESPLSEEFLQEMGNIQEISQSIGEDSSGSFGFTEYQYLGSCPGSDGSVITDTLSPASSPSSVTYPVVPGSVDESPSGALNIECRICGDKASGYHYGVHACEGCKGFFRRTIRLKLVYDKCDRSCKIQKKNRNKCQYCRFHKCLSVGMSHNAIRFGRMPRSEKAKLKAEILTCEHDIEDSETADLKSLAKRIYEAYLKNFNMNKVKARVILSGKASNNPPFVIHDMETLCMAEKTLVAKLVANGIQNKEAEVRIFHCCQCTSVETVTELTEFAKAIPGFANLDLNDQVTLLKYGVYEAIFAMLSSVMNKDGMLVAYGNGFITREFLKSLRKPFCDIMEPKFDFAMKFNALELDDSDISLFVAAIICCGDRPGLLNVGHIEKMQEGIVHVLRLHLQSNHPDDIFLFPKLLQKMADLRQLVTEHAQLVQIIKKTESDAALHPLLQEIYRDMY
human RAR-related Orphan Receptor gamma (RORg), RORC (gene 6097), sequence (P51449 whole entry, looked up, the tested form may be a part): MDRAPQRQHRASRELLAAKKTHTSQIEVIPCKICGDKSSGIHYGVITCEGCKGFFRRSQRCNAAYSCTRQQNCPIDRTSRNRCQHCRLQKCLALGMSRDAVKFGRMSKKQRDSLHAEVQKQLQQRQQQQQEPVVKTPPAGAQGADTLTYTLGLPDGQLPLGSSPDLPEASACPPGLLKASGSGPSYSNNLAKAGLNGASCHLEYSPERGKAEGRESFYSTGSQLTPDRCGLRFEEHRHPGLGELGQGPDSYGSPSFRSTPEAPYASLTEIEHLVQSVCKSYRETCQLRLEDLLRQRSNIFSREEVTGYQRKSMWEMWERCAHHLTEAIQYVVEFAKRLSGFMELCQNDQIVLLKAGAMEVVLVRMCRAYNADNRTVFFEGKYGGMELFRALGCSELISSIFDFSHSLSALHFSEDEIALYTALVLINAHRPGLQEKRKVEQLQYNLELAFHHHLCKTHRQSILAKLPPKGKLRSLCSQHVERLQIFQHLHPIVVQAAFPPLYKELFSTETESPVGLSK
Retinoic acid receptor RXR-alpha (Homo sapiens), sequence (P19793 whole entry, looked up, the tested form may be a part): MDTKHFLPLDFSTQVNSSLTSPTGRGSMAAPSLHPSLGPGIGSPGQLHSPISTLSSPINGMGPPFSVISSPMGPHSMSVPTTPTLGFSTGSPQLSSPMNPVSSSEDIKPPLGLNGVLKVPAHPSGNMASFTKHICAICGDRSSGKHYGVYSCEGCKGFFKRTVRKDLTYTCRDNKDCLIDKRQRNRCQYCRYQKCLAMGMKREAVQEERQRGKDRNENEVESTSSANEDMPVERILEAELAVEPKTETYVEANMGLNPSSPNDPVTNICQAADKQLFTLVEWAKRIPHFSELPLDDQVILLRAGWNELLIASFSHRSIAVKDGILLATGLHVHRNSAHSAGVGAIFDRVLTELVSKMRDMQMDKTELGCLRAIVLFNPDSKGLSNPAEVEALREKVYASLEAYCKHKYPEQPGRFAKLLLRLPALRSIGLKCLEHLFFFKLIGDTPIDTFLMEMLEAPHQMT
human Peroxisome Proliferator-activated Receptor delta (PPARd), PPARD (gene 5467), sequence (Q03181 whole entry, looked up, the tested form may be a part): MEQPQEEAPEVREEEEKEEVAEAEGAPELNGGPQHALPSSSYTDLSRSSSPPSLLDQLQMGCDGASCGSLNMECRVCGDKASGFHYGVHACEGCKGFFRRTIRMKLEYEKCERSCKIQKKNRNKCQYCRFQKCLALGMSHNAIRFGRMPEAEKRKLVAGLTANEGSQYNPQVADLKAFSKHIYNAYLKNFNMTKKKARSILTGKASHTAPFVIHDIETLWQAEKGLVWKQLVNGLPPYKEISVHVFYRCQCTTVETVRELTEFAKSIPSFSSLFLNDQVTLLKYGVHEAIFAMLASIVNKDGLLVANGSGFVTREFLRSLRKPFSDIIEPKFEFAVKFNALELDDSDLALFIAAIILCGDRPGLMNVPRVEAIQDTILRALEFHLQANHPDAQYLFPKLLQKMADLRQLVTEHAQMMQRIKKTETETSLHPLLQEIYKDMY
human Retinoic Acid Receptor beta (RARb), RARB (gene 5915), sequence (P10826 whole entry, looked up, the tested form may be a part): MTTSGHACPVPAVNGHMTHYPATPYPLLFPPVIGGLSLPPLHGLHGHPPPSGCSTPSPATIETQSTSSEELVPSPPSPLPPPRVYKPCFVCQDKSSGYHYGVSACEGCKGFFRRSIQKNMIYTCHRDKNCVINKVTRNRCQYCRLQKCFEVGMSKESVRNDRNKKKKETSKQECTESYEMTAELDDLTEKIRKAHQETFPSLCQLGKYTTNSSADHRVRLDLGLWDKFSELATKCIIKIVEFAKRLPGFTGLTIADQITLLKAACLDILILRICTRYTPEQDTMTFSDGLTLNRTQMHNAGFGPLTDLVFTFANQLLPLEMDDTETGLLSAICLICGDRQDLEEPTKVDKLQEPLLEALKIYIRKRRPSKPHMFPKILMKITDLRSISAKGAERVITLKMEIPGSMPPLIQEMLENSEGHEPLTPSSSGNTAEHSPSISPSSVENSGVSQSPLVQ
human RAR-related Orphan Receptor beta (RORb), RORB (gene 6096), sequence (Q92753 whole entry, looked up, the tested form may be a part): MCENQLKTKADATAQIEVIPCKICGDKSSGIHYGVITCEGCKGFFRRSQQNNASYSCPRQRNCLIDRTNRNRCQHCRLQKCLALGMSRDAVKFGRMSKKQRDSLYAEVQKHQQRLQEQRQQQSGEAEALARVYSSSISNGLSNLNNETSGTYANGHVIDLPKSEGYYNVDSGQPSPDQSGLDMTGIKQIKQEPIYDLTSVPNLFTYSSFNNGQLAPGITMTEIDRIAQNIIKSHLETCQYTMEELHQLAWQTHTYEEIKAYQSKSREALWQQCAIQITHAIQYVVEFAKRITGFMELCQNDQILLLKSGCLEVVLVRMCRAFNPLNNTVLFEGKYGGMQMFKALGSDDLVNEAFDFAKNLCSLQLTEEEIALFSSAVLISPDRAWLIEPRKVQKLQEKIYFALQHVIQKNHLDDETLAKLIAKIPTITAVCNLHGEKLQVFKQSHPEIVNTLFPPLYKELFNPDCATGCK

In the case of `C#CCO`, the outcome in assay [1], in [2], in assay [3], in [4], in [5] and in assay [6] was inactive. In addition, the call in assay [7] and in assay [8] was inactive.

For orientation: AC50 means the concentration at which the activity in the assay is half-maximal. For `OC[P+](CO)(CO)CO`, the AC50 in assay [1] is 30.2 µM (active) and 26.4 µM (active). In addition, the outcome in assay [2], in assay [3], in [5], in assay [9], in assay [6] and in assay [7] was inactive. Also, the result in [10] was inactive.

On to `CCOP(=S)(OCC)SCSc1cc(Cl)ccc1Cl`, for which the outcome in [1], in [2], in assay [3], in [4], in assay [6] and in [8] was inactive.

Turning to `C=CCc1ccccc1O`, the result in [1], in assay [2], in [3], in assay [4], in [11] and in assay [10] was inactive.

As for `ClCCN1CCOCC1`, the outcome in assay [12], in assay [2], in assay [3], in assay [5] and in [8] was inactive.

On to `O=C(NC(=O)c1c(F)cccc1F)Nc1cc(Cl)c(F)c(Cl)c1F`, for which the result in assay [12], in assay [2], in assay [3], in [13], in assay [6] and in [11] was inactive. The compound was classed as inactive in assay [7] and in assay [8].

For the compound `CCCCOP(=O)(CCCC)OCCCC`, the outcome in [12], in assay [2], in [3], in assay [5], in assay [9] and in assay [14] was inactive. Further, the compound was called inactive in [10]. For the same compound, the AC50 in assay [6] is 38.4 µM (active); in assay [11] it was 8.52 µM (active).

Consider `O=NN1CCCCCCC1`, for which the call in assay [12], in assay [2], in [3], in assay [6], in assay [11] and in assay [10] was inactive.
